This is a sample that favours compounds with a hit; in the whole collection about 3.4% have one here.
MITF primary – blocks human microphthalmia-associated transcription factor. O75030. AlphaScreen MITF homodimerization, bead proximity signal. inhibition, % at 2.6 µM. 650,000 compounds, 0.91% hits. AID 1259374; in the data active means inhibition above about 50%
Target sequence (O75030 whole entry, looked up): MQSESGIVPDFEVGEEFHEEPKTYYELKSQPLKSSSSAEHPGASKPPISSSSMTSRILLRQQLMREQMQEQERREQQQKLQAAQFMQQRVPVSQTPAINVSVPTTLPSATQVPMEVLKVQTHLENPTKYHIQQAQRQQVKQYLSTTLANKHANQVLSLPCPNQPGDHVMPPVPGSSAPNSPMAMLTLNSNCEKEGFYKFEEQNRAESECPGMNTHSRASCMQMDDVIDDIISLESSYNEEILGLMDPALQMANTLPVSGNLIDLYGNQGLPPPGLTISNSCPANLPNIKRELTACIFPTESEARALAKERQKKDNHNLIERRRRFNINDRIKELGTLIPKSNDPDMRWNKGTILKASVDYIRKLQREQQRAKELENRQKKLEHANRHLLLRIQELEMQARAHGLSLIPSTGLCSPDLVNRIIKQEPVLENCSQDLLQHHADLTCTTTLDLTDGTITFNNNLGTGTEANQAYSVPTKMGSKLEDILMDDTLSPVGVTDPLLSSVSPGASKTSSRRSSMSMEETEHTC
TEAD-YAP inh – TEAD-YAP interaction inhibition. HEK-TIYL cells, TEAD-Gal4/YAP UAS-luciferase luminescence. inhibition, % at 9.12 µM. 640,000 compounds, 1.4% hits; in the data active means inhibition above about 32%
GPR151 ag – activates the human receptor GPR151 | PathHunter beta-arrestin GPR151 cells, luminescence | activation, % at 11.2 µM | 650,000 compounds, 1% hits | AID 1508602; in the data active means activation above about 4.9%
FBW7 activator – human FBW7 E3 ligase activation, primary screen | Q969H0 | AlphaScreen FBW7–phospho-cyclin E peptide binding, activator screen | normalized activity (activation), % at 26.1 µM | 650,000 compounds, 0.13% hits | AID 1259310; in the data active means normalized activity above about 1.9%;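 further: purified mutant Fbw7 with reduced substrate affinity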
Numbers stand for hits; . = inactive.

SMILES	MITF primary	TEAD-YAP inh	GPR151 ag	FBW7 activator
COc1ccc(Cl)cc1N1CC(C(=O)Nc2nnc(C)s2)CC1=O (stereo not drawn)	.	.	.	.
COc1ccc2c(c1)c1nc(SCc3cc(=O)n4ccccc4n3)n(C)c(=O)c1n2C	.	.	.	.
CC[C@]1(O)C[C@H]2CN(CCc3c([nH]c4ccccc34)[C@H](C)[C@H]2c2cc3c(cc2OC)N(C)[C@H]2[C@@](O)(C(=O)OC)[C@H](C)[C@]4(CC)C=CCN5CC[C@]32[C@@H]54)C1	.	65	.	.
Cc1ccsc1CNc1nc(C)c(-c2ccn(CCN3CCOCC3)n2)s1	.	.	.	.
O=C1OC(c2ccc(Cl)c([N+](=O)[O-])c2)=N/C1=C\c1cccc(F)c1	.	.	.	2.0
CCn1c(SCC(=O)Nc2ccc(C)c(Cl)c2)nc2c1c(=O)n(C)c(=O)n2C	.	.	.	1.9
O=C(Nc1cc(Cl)ccc1Cl)c1ccc(Br)o1	.	.	.	.
COC(=O)c1ccc(OC(=O)c2ccc([N+](=O)[O-])cc2Cl)c(OC)c1	.	.	.	.
Cc1ccc(C)n1-c1ccccc1N	.	51.0	.	.
O=C(Nc1cc(F)ccc1F)C1CC2CCCN2C12C(=O)Nc1ccccc12 (stereo not drawn)	.	.	.	.
CCS(=O)(=O)C1=NN2C(=N)/C(=C\c3ccc([N+](=O)[O-])o3)C(=O)N=C2S1	93.0	.	.	.
COc1cccc(COC(=O)Nc2ccc(-c3cn[nH]c3)cc2OCCN(C)C)c1	.	.	.	.
O=C(Cc1ccccc1)Nn1c(SCC(=O)c2ccc(F)cc2)nc2ccccc2c1=O	.	.	.	.
CCOc1ccc(Nc2nc(N)c(C(=O)c3cccc(OC)c3)s2)cc1	.	61	.	.
COc1ccc(CCNc2nc(Nc3ccncc3)nc3nc[nH]c23)cc1	.	44	.	.
O=C(Nc1ncc([N+](=O)[O-])s1)c1ccc(Cl)cc1Cl	.	64	.	.
O=C(Cn1ncc2ccccc21)Nc1cccc(Cl)c1	.	.	.	.
Cc1cc(N/N=C/c2cc([N+](=O)[O-])ccc2O)nc(-c2ccccc2O)n1	.	77	.	.
Cc1[nH]c(=O)[nH]c(=O)c1NC(=O)c1sc2nc3ccc(C(C)C)cc3cc2c1N	.	79	.	.
Cc1ccc(CS(=O)(=O)c2cn(CC(=O)Nc3cc(C)on3)c3ccccc23)cc1	.	.	.	.
O=C(COc1ccc(CO)cc1Br)Nc1ccccc1	.	54.6	.	.
Cc1ccccc1CN(C)CCc1ccccn1	.	.	.	.
CC(C)(C)C(=O)CNC(=O)c1ccncc1	.	57.1	.	.
O=C(N/N=C/c1ccccc1F)c1cnccn1	.	.	.	.
CC(=O)Nc1ccc(S(=O)(=O)Nc2c(C)nn(C)c2C)cc1	.	.	.	.
SMILES	MITF primary	TEAD-YAP inh	GPR151 ag	FBW7 activator
COC(=O)c1ccc(C2Nc3ccc(C(=O)O)cc3C3C=CCC32)cc1 (stereo not drawn)	74.6	.	.	.
O=C(OCC(=O)C12CC3CC(CC(C3)C1)C2)c1ccc([N+](=O)[O-])s1	.	.	.	.
COc1ccc(CCNCc2ccc(N3CCOCC3)cc2)cc1	53	.	.	.
O=C(NCc1cccnc1)c1ccc2c(c1)N(Cc1ccccc1F)C(=O)CS2	.	.	.	.
O=[N+]([O-])c1ccc(CSc2nc3ccccc3c3nc(-c4ccccc4)nn23)cc1	.	.	.	.
CCOC(=O)c1c(-c2ccco2)csc1NC(=O)CN1CCN(C)CC1	.	.	.	.
Nc1c(S(=O)(=O)O)cc(Nc2ccc(Nc3nc(Cl)nc(Nc4ccc(S(=O)(=O)O)cc4)n3)c(S(=O)(=O)O)c2)c2c1C(=O)c1ccccc1C2=O	60.8	.	.	.
Cc1ccc2c(c1)nnn2C1CCN(C(=O)Nc2ccc(Cl)cc2)CC1	.	.	.	.
O=C(NC1CCCC1)c1cc(-c2ccc(O)cc2)on1	.	39.7	.	.
O=C(NC1CCCCCC1)c1cccc(N2CCCC2=O)c1	.	61.3	.	.
Cc1ccc(C(=O)NC(C)Cc2cccs2)c(C)c1 (stereo not drawn)	.	88	.	.
CN1CCN(c2ccc(NC(=O)COc3ccccc3[N+](=O)[O-])cc2)CC1	.	.	.	.
COc1ccc(N=CC2=C(O)c3ccccc3C2=O)c(OC)c1	.	69	.	.
COc1c(OC(C)=O)ccc(/C=N/NC(=O)COc2c(C)ccc(C)c2C)c1[N+](=O)[O-]	.	52	.	.
COc1cc(/C=C2/C(=O)N(c3cccc(Cl)c3)N=C2C)ccc1Oc1ccc([N+](=O)[O-])cc1C(F)(F)F	.	42.2	.	.
CCNCc1cc(Br)ccc1OCC(N)=O	.	.	.	.

Bioassay records (PubChem BioAssay)
